# Assay outcomes from PubChem.
# dFosB act-1: activators of mouse delta FosB homodimer | 340,000 tested, 0.99% active | purified delta FosB, TAMRA-CDK5 oligo fluorescence polarization; percent of positive-control signal above neutral wells | activation, % at 25 µM | P13346;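 active means mean activation above about 17%, with every replicate also reaching it, limit read from the data, passing the limit was not always enough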
# Target sequence (P13346 whole entry, looked up): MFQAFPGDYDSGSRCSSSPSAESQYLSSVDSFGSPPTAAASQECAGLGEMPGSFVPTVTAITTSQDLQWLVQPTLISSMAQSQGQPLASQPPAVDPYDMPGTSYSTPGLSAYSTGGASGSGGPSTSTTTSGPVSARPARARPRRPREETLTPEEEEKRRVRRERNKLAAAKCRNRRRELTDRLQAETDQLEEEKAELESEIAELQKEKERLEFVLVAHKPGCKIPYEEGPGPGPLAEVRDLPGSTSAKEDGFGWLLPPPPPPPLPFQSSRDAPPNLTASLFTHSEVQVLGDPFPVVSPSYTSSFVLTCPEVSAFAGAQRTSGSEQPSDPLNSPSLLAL
# Vif inh: blocks HIV Vif function | HEK293T cells, Vif self-association by quenched fluorescence, imaging, 24 h | inhibition, % at 7.49 µM | 340,000 tested, 0.35% active | AID 602346; in the data active means inhibition above about 50%, passing the limit was not always enough
# Bfl-1 A1 inh: inhibitors of the anti-apoptotic protein A1, read as caspase activation. MEF A1-2A-BIM cells, Caspase-Glo 3/7 luminescence, 3 h; percent of clofoctol response, vehicle zero. caspase activation, % (no concentration beside the values). 330,000 tested, 0.066% active;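 active means over half of replicate activation scores above 10%, or exactly half above 10 with the replicate mean above 10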
# INS-1E GSIS act: primary screen for activators of insulin secretion dependent on glucose, INS-1E cells, GLuc reporter luminescence. 370,000 tested, 0.61% active. activation, % at 16.6 µM. INS-1E GLuc reporter insulin secretion, 2-3 h. AID 743287;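 active means lowest replicate activation of at least 40%, so every replicate reaches that level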;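 further: 0% = median of neutral control wells and 100% = median of IBMX positive control wells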
# Neddyl block: inhibitors of human cullin neddylation | P61081+Q13564 | TR-FRET cullin neddylation, biochemical | inhibition, % at 25 µM | 360,000 tested, 0.58% active; in the data active means inhibition above about 36%
# dFosB act-2: enhances mouse delta FosB homodimer binding to DNA | shares compounds with dFosB act-1 | purified delta FosB, TAMRA-CDK5 oligo fluorescence polarization; normalised: neutral wells 0, positive control 100 | activation, % at 24.9 µM | 2,400 tested, under 10 active;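 active means highest replicate activation at or above 34% and every replicate reaching that threshold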;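 further: higher polarization means more probe DNA bound by delta FosB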
# The depositor's hits bear a star; nt = no result given. This is a sample that favours compounds with a hit; in the whole collection about 1.9% have one here.
SMILES,dFosB act-1,Vif inh,Bfl-1 A1 inh,INS-1E GSIS act,Neddyl block,dFosB act-2
COc1ccccc1NCC(O)Cn1c2ccccc2c2ccccc21 (stereo not drawn),-11,-19,-1,nt,20,nt
COc1cccc(CN2C[C@@H]3N[C@H](C2)C3c2ccc(-c3ccccc3F)cc2)c1 (stereo partly drawn),nt,nt,nt,9,nt,nt
O=C(O)CCc1ccc(-c2ccc(F)cc2)n1CC(=O)O,0,nt,1,nt,18,nt
Cc1c(NC(=O)c2cc(-n3cnnc3)ccc2Cl)cccc1-c1nc2ccccc2s1,31*,-2,-1,nt,-42,-1
COc1cccc2c1[C@@H]1CN(CCCCn3c(=O)[nH]c4c(sc5ncc(-c6ccccc6)nc54)c3=O)C[C@@H]1CO2,40*,0,0,11,-39,0
Cc1cccc(Nc2ncnc(N)n2)c1,1,4,-1,17,0,nt
Cc1ccc(Oc2nc3ccccn3c(=O)c2/C=C(\C#N)C(=O)NC2CCS(=O)(=O)C2)c(C)c1 (stereo not drawn),-2,-2,0,-8,nt,nt
CO[C@@H]1CN(C)C(=O)c2ccc(NC(=O)Nc3c(C)noc3C)cc2OC[C@@H](C)N(CC2CC2)C[C@@H]1C,nt,nt,nt,16,nt,nt
Cc1[nH]nc2nc(SCC(=O)NC3CCCCC3)n(-c3ccc(Br)cc3)c(=N)c12,52*,3,0,-13,3,1
Fc1ccc(NC(=S)N/N=C/c2cccc(Br)c2)c(F)c1,36*,-2,0,18,-7,2
COC(=O)Cc1ccc(NC(=O)c2ccc(NC(=O)c3ccco3)cc2)cc1,34*,1,1,-1,19,3
O=C(N[C@H]1CC[C@H](CCNS(=O)(=O)c2ccc(F)cc2)O[C@@H]1CO)c1ccccn1,nt,nt,nt,4,nt,nt
O=c1cc(-c2ccc(O)cc2)oc2c1ccc1ccccc12,-28,-1,-1,19,nt,nt
Cc1ccc(NC(=O)NNC(=O)c2ccc3c(c2)NC(=O)C(C)(C)O3)cc1,-2,-1,0,-2,1,nt
COc1ccc(C(=O)NNC(=O)C(Cc2ccc(O)cc2)NC(=O)c2ccccc2NC(=O)c2ccc(OC)cc2)cc1 (stereo not drawn),60*,0,0,-15,-416,3
CC(=O)Nc1ccc2c(c1)C(=O)N(c1cccc(C)c1)C2=O,20*,-9,0,34,-238,4
COc1cc(OC)cc(C(=O)OC/C(O)=C(\C#N)c2nc3ccccc3[nH]2)c1,40*,-9,-1,7,11,4
CO[C@H]1CN(C)C(=O)c2cc(NC(=O)C3CC3)ccc2OC[C@@H](C)N(C(=O)C2CCOCC2)C[C@H]1C,nt,nt,nt,38,nt,nt
O=C1Nc2cc(C(=O)NCCN3CCCCCC3)ccc2S/C1=C/c1ccccc1F,nt,24,nt,4,18,nt
CCN(CC)CCN(C(=O)CCS(=O)(=O)c1ccccc1)c1nc2c(C)cc(C)cc2s1,56*,-6,1,-9,-4,-2
NC(=O)CN1CCN(CCN2C(=O)c3cccc4cccc(c34)C2=O)CC1,24*,-1,0,1,-6,-9
COc1ccc(NC(=O)Cn2nnc(C(=O)NCCc3ccccc3)c2N)cc1,29*,-7,2,6,3,-2
COC(=O)c1nc(Cl)c(Cl)c(N)c1Cl,-6,2,0,66,12,nt
CC(=O)Nc1ccc2nc(NC(=O)COc3cccc(C)c3)sc2c1,47*,-6,1,0,13,7
CC(C)[C@@H]1C(=O)N[C@H](c2ccc3c(c2)OCO3)CC=CC[C@H](C)Oc2ccccc2C(=O)N1C (mixture of isomers),nt,nt,nt,-37,nt,nt
SMILES,dFosB act-1,Vif inh,Bfl-1 A1 inh,INS-1E GSIS act,Neddyl block,dFosB act-2
Cc1ccc(CSCC(=O)N/N=C/c2ccc(OCC(=O)Nc3ccc(C)cc3)cc2)cc1,27*,-3,0,nt,-3,9
O=C(N/N=C\c1cccc(Cl)c1)c1ccc(Cn2cc(Br)c([N+](=O)[O-])n2)o1,33*,-1,0,-39,-15,-1
Cc1cc(C)cc(NC(=O)CSc2nc(N)c(NC(=O)c3cccs3)c(=O)[nH]2)c1,31*,4,1,-4,-6,6
CCOc1ccc(C(C(=O)NCC2CCCO2)N(Cc2cccs2)C(=O)c2snc(C(N)=O)c2N)cc1 (stereo not drawn),21*,19,0,6,18,6
Cc1ccc(CSc2nnc(SCC(=O)N/N=C/c3c[nH]c4ccccc34)s2)cc1,81*,-1,nt,0,6,9
CCCC[n+]1ccn(-c2nc3ccccc3nc2[N-]S(=O)(=O)c2ccccc2)c1,-10,-8,1,-8,39,nt
Cc1[nH]c2ccccc2c1C(=O)CN1C(=O)C(=O)N(C2CCCC2)C1=O,47*,1,0,nt,2,6
CCC(=O)N1[C@@H]2Cn3c(ccc(-c4cncnc4)c3=O)[C@H]1[C@@H](C(=O)N1CCc3ccccc3C1)[C@@H]2CO,nt,nt,nt,-1,nt,nt
CCOC(=O)c1c(-c2ccc(C)o2)csc1NC(=O)CSc1nnc(C)s1,-1,-5,0,nt,-3,nt
C[C@@H]1CN([C@H](C)CO)C(=O)c2cc(NC(=O)NC3CCCCC3)ccc2O[C@@H](C)CCCCO[C@@H]1CN(C)Cc1ccc(Cl)c(Cl)c1,nt,nt,nt,2,nt,nt
Cc1cccn2c(=O)c3cc(C(=O)NCCc4ccccc4)c(=N)n(CCCn4ccnc4)c3nc12,22*,-2,-1,nt,nt,1
Cc1nnc(SCc2cc(=O)oc3ccc4ccccc4c23)n1Cc1ccccc1,-16,0,0,0,34,nt
C[C@@H]1CN([C@H](C)CO)C(=O)c2cc(NS(=O)(=O)c3ccccc3)ccc2O[C@@H](C)CCCCO[C@H]1CN(C)Cc1ccc(C(F)(F)F)cc1,nt,nt,nt,-31,nt,nt
COc1ccc(-c2[nH]ncc2/C=N/NC(=O)c2ccc(Br)cc2)c(OC)c1,8,-6,0,-6,26,nt
CC[C@@H](C)[C@@H]1CN([C@@H](C)CN2CCC[C@H]2CN2C(N)=NC[C@@H]2Cc2ccccc2)C(=N)N1CCc1ccc(Cl)c(Cl)c1,23*,-3,0,nt,-54,1
COCC(=O)N1C[C@@H]2[C@H](c3ccccc31)[C@H](CO)N2Cc1ccc(OC)cc1,nt,nt,nt,16,nt,nt
Cc1cccc(NC(=O)COC(=O)c2n[nH]c3ccccc23)c1C,25*,-10,0,4,-2,7
N#CC1=C(N)N2C(=C(C#N)C1c1cccc(Br)c1)Nc1ccccc12 (stereo not drawn),27*,-19,0,-7,nt,-1
Cc1cc(C)c2sc(N(CCN(C)C)C(=O)CCS(=O)(=O)c3ccccc3)nc2c1,21*,-6,0,10,6,3
CN1C(=O)c2cc(NC(=O)c3cccs3)ccc2OC[C@@H]2O[C@@H](CC(=O)N3CCCCC3)CC[C@@H]21,nt,nt,nt,-2,nt,nt
